These results are taken from PubChem BioAssay (NCATS).

Unmarked numbers belong to inactive results. Results filed as inconclusive are left out. Activity calls are given as the source filed them. Unless noted, calls follow the shape of the dose curve; as a rule, active = well fitted curve in the direction sought with a large enough effect; inconclusive = small, poorly fitted or top-dose-only effect, or another doubt; inactive = no such curve, though single readings can be large; an effect the other way counts as inactive or inconclusive. Some results are limits rather than exact numbers.

Test [1] addresses Lysosomal acid glucosylceramidase (Homo sapiens) (UniProt P04062). The test is described as follows: Glucocerebrosidase-p2 (AID 348; in the data active = potency below about 10 µM; also: potency is read from the fitted curve at half-maximal effect). The conditions noted are these: purified GBA, blue fluorogenic substrate, 40 min. In outline: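 Compounds titrated from 0.6 nM upwards against 0.2 nM enzyme in pH 5.9 citric acid/KH2PO4, taurocholate, tween-20; blue fluorogenic substrate 80 uM, 40 min room temperature, stopped and read Ex 365/Em 440 for AC50.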

For test [2], the target named is Cytochrome P450 1A2 (Homo sapiens) (UniProt P05177). The test can be described thus: p450-cyp1a2 (AID 410; calls by dose curve; also: potency is read from the fitted curve at half-maximal effect). A digest of the protocol: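 Human CYP1A2 (20nM) demethylated Luciferin-ME at its Km (100uM) in 100mM KPO4. After 10 min compound preincubation, NADPH regeneration ran the reaction 60 min at room temperature. Luciferin was read by luminescence, normalized to 57 uM furafylline.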
Chain of Cytochrome P450 1A2 (Homo sapiens) (P05177 whole entry, looked up): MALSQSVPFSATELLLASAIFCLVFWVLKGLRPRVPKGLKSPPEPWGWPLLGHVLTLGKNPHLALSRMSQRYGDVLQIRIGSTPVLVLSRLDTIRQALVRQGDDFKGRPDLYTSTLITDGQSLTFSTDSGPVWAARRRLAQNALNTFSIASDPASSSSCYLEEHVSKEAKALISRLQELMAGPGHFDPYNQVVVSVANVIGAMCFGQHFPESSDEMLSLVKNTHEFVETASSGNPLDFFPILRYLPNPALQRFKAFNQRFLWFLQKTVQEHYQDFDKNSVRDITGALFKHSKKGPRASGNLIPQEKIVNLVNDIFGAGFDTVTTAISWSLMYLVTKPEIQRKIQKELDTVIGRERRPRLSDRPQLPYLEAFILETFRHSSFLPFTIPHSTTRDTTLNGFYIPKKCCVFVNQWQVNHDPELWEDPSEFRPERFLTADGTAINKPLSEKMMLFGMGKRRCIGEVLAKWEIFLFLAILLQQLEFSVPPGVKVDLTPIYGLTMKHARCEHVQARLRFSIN

The nature of test [3]: Stat Signaling Pathway (AID 446; active = well fitted curve in either direction with a large enough effect, not every such curve was filed as active;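 also: ME-180 cervical cancer cells given 40 pM IL-6 alongside compound; SIE-controlled beta-lactamase reporter measured as 460/530 nm FRET emission ratio; % is scaled to controls: 0 for no effect and ±100 for the full control effect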). The conditions noted are these: ME-180 SIE beta-lactamase reporter, IL-6 stimulated, 5 h; at 7.69 µM (top of the series) unless noted. In outline: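 Screening format detects activators and inhibitors alike: ME-180 SIE-bla cells stimulated at 40 pM IL-6 for 5 hrs with compound, then dual-emission beta-lactamase read at 405 nm excitation.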

For test [4], the target named is Glucocorticoid receptor (Homo sapiens) (UniProt P04150). The test can be described thus: GR-GFP Redistribution (AID 450;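 active = compounds whose dose series gives a full or clear partial fitted curve of increased nuclear translocation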; also: potency is read from the fitted curve at half-maximal effect). The conditions noted are these: U2OS GR-GFP nuclear translocation, laser cytometry, 2 h.
Chain of Glucocorticoid receptor (Homo sapiens) (P04150 whole entry, looked up): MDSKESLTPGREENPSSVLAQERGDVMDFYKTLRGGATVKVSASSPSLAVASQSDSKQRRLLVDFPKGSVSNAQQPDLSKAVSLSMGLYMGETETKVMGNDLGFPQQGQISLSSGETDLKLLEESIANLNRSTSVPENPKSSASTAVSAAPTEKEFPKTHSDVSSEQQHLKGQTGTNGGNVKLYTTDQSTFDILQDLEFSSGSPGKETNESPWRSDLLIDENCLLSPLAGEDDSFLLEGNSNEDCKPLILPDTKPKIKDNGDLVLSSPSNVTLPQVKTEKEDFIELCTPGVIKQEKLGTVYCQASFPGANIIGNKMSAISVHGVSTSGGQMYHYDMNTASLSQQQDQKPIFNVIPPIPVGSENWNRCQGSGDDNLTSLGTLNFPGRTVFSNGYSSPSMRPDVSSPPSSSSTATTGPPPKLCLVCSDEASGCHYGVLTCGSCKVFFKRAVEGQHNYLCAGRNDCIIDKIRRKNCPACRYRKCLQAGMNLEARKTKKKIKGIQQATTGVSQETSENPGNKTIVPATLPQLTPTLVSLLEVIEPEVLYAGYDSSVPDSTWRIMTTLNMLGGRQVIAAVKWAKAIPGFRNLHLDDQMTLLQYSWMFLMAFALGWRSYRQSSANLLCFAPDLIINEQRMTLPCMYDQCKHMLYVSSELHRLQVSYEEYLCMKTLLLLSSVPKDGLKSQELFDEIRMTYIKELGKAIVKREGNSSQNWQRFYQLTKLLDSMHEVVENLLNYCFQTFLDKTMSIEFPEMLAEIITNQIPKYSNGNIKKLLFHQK
Test [5] shares this target. The test can be described thus: GR-EFC Redistribution (AID 451; calls by dose curve; also: potency is read from the fitted curve at half-maximal effect). The conditions noted are these: CHO-K1 GR-EFC translocation, beta-gal luminescence, 2 h. In outline:
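CHO-K1 cells expressing nuclear EA and GR-ED fragments of b-gal; compounds titrated up to 46 uM final, 2 h at 37 C. GR nuclear translocation read as complemented b-gal luminescence after 1 h RT detection.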

Test [6] concerns the target Mitogen-activated protein kinase 10 (Mus musculus) (UniProt Q61831). The test is described as follows: JNK3 AlphaScreen Assay (AID 530; active = well fitted curve in either direction with a large enough effect, not every such curve was filed as active;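 also: kinase came from lysate of stimulated human HepG2 cells; signal reports phosphorylation of biotinylated GST-cJun 1-79 at Ser73 with 10 µM ATP; % is scaled to controls: 0 for no effect and ±100 for the full control effect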). In outline:
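qHTS format: compounds tested as titrations against IL-1beta/TNF-alpha-activated HepG2 lysate JNK3 with biotin-GST-cJun substrate and 10 uM ATP at room temperature. Loss of anti-phospho-cJun AlphaScreen signal indicates inhibition.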

In test [7] the target is 3',5'-cyclic-AMP phosphodiesterase 4B (Homo sapiens) (UniProt Q07343). The test is described as follows: qHTS Assay for Inhibitors of PDE-IV (AID 607; active = well fitted activation curve with a large enough effect in the main read-out, with a control signal flat, not every such curve was filed as active; also: % of control where 0% means no effect). A digest of the protocol: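 The readout is membrane depolarisation from a cAMP-sensing CNG channel, detected with a potential dye at ex 535/em 590. Cells were HEK293-derived (endogenous PDE-IV) at 1000 cells/well, titrated up to 22.9 uM final.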
Chain of 3',5'-cyclic-AMP phosphodiesterase 4B (Homo sapiens) (Q07343 whole entry, looked up): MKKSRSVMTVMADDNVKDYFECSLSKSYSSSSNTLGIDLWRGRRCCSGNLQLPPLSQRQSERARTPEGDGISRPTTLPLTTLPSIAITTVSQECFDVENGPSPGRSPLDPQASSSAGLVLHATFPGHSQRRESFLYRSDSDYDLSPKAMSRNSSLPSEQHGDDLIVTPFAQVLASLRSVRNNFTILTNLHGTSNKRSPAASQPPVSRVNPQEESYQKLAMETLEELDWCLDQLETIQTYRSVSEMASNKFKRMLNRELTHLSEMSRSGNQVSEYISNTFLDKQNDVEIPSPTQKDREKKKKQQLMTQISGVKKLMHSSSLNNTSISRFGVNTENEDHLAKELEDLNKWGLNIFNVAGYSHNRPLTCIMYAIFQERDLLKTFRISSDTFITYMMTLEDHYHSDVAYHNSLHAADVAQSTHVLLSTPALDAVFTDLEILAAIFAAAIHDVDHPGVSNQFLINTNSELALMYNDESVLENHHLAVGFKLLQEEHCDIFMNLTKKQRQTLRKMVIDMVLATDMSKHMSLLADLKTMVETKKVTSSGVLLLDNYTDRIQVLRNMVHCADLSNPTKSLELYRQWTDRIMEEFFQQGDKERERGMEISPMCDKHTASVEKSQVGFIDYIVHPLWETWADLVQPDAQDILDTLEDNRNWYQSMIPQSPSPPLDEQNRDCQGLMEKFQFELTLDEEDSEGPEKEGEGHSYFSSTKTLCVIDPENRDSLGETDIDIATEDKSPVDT

Test [8] in a line: qHTS Assay for Identification of Small Molecule Agonists for Hypoxia Response Element Signaling Pathway (AID 914; active = well fitted activation curve with a large enough effect in the signal ratio, with a control signal flat, not every such curve was filed as active; the % refers to the signal ratio; also: potency is read from the fitted curve at half-maximal effect). The conditions noted are these: ME-180 HRE-bla reporter, beta-lactamase ratio, CoCl2, 17 h; activation: hits give high values. A digest of the protocol:
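AC50 values come from titration-series %Activity, taken as the 460/530nm ratio of CCF4 fluorescence (excitation 405nm). CellSensor HRE-bla ME-180 cells were treated 17 hours at 37 C with compound plus an EC50 level of CoCl2.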

The target in test [9] is Dual specificity protein kinase CLK4 (Homo sapiens) (UniProt Q9HAZ1). The test is described as follows: qHTS Assay for Inhibitors of CDC-like Kinase 4 (Kinase-Glo Assay) (AID 1770). Also: nearly all actives have a fitted effect of over 65% in size. Also: potency is read from the fitted curve at half-maximal effect. A digest of the protocol: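 25 nM Clk4 with 100 uM RS repeat peptide and 1 uM ATP (final) in Tris pH7.5, 10 mM MgCl2, 4.5 h at room temperature. Remaining ATP measured by Kinase-Glo luciferase luminescence.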
Chain of Dual specificity protein kinase CLK4 (Homo sapiens) (Q9HAZ1 whole entry, looked up): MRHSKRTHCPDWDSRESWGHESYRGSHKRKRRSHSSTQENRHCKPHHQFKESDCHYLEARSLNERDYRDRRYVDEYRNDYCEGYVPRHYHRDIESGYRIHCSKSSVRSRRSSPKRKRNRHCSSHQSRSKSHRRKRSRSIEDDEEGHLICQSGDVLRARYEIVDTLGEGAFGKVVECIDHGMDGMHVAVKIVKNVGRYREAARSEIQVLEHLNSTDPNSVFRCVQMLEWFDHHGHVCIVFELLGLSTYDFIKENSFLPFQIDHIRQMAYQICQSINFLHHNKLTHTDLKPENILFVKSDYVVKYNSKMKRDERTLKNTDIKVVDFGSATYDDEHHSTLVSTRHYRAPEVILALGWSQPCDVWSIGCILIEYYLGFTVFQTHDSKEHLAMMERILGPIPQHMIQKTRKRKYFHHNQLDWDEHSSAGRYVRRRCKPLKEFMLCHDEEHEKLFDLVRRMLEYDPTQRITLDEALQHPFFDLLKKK

For test [10] the target is unchanged. The test is described as follows: qHTS Assay for Inhibitors of CDC-like Kinase 4 (ADP-FP Assay) (AID 1795).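 Also: recombinant human CLK4 phosphorylating RS repeat peptide at 1 µM ATP; % is scaled to controls: 0 for no effect and ±100 for the full control effect; nearly all actives have a fitted effect of over 60% in size.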 In outline:
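Recombinant Clk4 (6.25 nM) phosphorylated 100 uM RS repeat peptide with 1 uM ATP in 25 mM Tris pH 7.5, 10 mM MgCl2, 0.5 mM EGTA, 2.5 mM DTT, 0.01% Triton X-100 for 1 h. ADP was detected by Transcreener ADP2 competitive fluorescence polarization after 30 min at room temperature.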

For test [11], the target named is Ubiquitin carboxyl-terminal hydrolase 1 (Homo sapiens) (UniProt O94782). The test is described as follows: Inhibitors of USP1/UAF1: Pilot qHTS (AID 504865). Also: nearly all actives have a fitted effect of over 35% in size. Also: potency is read from the fitted curve at half-maximal effect. In outline:
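USP1/UAF1 complex at 1 nM preincubated 15 min at room temperature with compound, then Ub-Rho substrate added at 150 nM final. Fluorescence (480/540 nm) read kinetically in 50 mM HEPES pH 7.8, 0.5 mM EDTA, 1 mM TCEP, 0.1 mg/ml BSA, 0.01% Tween-20.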

Test [12] in a line: Primary qHTS for small molecule stabilizers of the endoplasmic reticulum resident proteome: Secreted ER Calcium Modulated Protein (SERCaMP) assay (AID 1508630). Also: % is scaled to controls: 0 for no effect and ±100 for the full control effect. A digest of the protocol: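 GLuc-SERCaMP-expressing SH-SY5Y cells, pretreated 16 h with compound, are challenged with thapsigargin to empty ER calcium stores; after 4 h, coelenterazine is added directly to the medium and luminescence is imaged.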

A short description of test [13]: NFAT Signaling Pathway (AID 444; active = well fitted curve in either direction with a large enough effect, not every such curve was filed as active;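 also: carbachol stimulus at about its EC50 of 1 µM final; % is scaled to controls: 0 for no effect and ±100 for the full control effect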). To be noted: Jurkat NFAT-bla M1, carbachol, beta-lactamase ratio, 5 h; at 7.69 µM (top of the series) unless noted. A digest of the protocol:
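Jurkat cells with NFAT-driven β-lactamase reporter and co-expressed M1 receptor, stimulated with carbachol (final 1 uM, ~EC50), compound titration, 5 h at 37 °C. CCF4 loaded 1 h at RT; 460/530 nm ratio gave %activity and AC50.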

For test [14], the target named is Cytochrome P450 3A4 (Homo sapiens) (UniProt P08684). The test can be described thus: qHTS Assay for Activators of Cytochrome P450 3A4 (AID 885). Also: nearly all actives have a fitted effect of over 65% in size. A digest of the protocol:
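Steps: enzyme/substrate mix dispensed; compound added, 10 min RT; NADPH regeneration solution added, 60 min RT; luciferin detection buffer stops reaction; 20 min later luminescence measured.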

Test [15] is described as follows: AP1 Signaling Pathway (AID 357; active = well fitted curve in either direction with a large enough effect, not every such curve was filed as active). To be noted: ME-180 (cervical carcinoma) AP-1-bla reporter, EGF-induced, beta-lactamase ratio, 5 h; at 7.69 µM (top of the series) unless noted. In outline: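 Modulation of EGF-driven AP-1 transcription was assessed with a beta-lactamase reporter in ME-180 cells. Compound and EC50 EGF were co-incubated 5 hours at 37 °C before 2.5-hour CCF4 loading at room temperature and dual-emission reading.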

Test [16] deals with Cytochrome P450 3A4 (Homo sapiens) (UniProt P08684). The test is described as follows: qHTS Assay for Inhibitors and Substrates of Cytochrome P450 3A4 (AID 884). Also: potency is read from the fitted curve at half-maximal effect; nearly all actives have a fitted effect of over 50% in size. A digest of the protocol: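 20 nM human CYP3A4 with 25 uM Luciferin-PPXE (at KM) in 200 mM KPO4, preincubated 10 min with compound; NADPH regeneration started a 60 min RT reaction. Luciferin detected by luminescence, normalized to 57 uM ketoconazole as full inhibition.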
Chain of Cytochrome P450 3A4 (Homo sapiens) (P08684 whole entry, looked up): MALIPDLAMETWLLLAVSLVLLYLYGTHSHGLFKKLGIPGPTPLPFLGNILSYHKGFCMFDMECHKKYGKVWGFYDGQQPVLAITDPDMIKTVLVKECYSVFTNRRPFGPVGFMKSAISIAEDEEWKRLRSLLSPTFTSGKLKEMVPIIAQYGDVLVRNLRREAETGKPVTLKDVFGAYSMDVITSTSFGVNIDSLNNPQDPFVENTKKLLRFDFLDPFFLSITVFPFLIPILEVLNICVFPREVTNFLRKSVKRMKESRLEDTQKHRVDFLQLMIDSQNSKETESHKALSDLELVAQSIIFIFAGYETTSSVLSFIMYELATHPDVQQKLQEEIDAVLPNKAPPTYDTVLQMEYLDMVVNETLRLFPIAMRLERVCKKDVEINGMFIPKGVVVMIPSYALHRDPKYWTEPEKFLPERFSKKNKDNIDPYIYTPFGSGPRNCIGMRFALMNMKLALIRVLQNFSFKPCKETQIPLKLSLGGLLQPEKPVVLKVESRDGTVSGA

The target of test [17] is Dual specificity protein kinase CLK4 (Homo sapiens) (UniProt Q9HAZ1). The test can be described thus: qHTS Assay for Inhibitors of CDC-like Kinase 4 (ADP-Glo Assay) (AID 1771). Also: % is scaled to controls: 0 for no effect and ±100 for the full control effect; nearly all actives have a fitted effect of over 70% in size. In outline: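 Clk4 (25 nM) was incubated 1 hr at room temperature with 100 uM RS repeat peptide and 1 uM ATP in buffer with 2 mM MgCl2, 0.5 mM EGTA, 2.5 mM DTT. ADP formed was quantified by ADP-Glo luminescence.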

Test [18] deals with Cytochrome P450 2C19 (Homo sapiens) (UniProt P33261). The test is described as follows: qHTS Assay for Inhibitors and Substrates of Cytochrome P450 2C19 (AID 899). Also: potency is read from the fitted curve at half-maximal effect; nearly all actives have a fitted effect of over 60% in size. A digest of the protocol: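 Signal comes from luciferase acting on luciferin released by CYP2C19-mediated hydroxylation of Luciferin-H EGE, 10uM (KM). Assay mix: 5nM enzyme, 50mM KPO4; 60 min at 37C with NADPH regeneration. Data normalized against 57uM ketoconazole.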
Chain of Cytochrome P450 2C19 (Homo sapiens) (P33261 whole entry, looked up): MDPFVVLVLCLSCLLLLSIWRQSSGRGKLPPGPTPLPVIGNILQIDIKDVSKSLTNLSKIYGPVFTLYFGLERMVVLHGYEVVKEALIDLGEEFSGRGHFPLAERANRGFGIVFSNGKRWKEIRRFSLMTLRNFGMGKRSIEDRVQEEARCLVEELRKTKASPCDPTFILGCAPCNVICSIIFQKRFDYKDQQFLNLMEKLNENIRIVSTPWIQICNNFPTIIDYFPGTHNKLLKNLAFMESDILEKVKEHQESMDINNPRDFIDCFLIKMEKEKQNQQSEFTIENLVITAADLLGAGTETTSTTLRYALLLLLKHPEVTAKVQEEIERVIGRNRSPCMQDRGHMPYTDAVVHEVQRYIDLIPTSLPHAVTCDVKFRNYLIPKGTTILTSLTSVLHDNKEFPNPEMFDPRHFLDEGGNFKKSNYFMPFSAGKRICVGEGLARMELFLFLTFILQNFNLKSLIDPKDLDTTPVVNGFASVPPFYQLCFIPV

Chain of Ubiquitin carboxyl-terminal hydrolase 1 (Homo sapiens) (O94782 whole entry, looked up): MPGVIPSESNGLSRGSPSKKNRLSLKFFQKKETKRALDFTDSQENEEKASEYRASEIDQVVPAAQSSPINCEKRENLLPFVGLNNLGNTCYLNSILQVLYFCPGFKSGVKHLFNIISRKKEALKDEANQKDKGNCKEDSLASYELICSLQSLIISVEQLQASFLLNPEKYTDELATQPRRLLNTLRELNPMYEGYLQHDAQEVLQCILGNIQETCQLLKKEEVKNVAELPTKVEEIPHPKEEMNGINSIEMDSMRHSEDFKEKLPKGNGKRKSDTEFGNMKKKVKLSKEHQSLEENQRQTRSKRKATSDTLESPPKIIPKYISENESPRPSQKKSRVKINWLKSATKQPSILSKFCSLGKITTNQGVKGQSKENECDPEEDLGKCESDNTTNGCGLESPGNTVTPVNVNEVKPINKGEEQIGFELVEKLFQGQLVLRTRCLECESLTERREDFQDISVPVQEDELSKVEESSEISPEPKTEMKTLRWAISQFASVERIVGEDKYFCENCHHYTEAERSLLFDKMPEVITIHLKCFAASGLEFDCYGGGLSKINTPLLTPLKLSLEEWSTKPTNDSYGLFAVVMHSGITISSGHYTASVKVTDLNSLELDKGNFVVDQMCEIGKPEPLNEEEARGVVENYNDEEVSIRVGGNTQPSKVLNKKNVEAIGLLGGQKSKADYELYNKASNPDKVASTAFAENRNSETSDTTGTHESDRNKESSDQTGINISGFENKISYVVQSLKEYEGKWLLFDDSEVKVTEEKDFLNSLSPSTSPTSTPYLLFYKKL
Chain of Lysosomal acid glucosylceramidase (Homo sapiens) (P04062 whole entry, looked up): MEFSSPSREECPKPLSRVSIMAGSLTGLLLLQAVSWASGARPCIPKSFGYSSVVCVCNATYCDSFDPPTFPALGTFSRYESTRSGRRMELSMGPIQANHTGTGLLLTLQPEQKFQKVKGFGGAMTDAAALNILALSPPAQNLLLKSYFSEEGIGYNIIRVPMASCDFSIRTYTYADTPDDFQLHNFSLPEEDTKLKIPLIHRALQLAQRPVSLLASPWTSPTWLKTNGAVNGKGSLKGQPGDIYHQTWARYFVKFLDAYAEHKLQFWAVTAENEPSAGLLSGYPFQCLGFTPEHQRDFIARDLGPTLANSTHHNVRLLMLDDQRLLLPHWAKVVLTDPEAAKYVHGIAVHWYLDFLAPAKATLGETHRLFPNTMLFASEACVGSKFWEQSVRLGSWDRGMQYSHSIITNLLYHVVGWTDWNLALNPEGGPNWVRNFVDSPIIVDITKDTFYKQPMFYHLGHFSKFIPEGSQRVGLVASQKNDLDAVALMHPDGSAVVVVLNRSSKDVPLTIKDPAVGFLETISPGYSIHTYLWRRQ

As to `CN(C)c1ncc2nc(-c3ccc(Cl)cc3)c(=O)n(Cc3cccs3)c2n1`, the Potency is above 11.4 µM in test [1]; 1.58 µM (active) in test [2]; above 9.22 µM in [4]; above 46 µM in test [5]; 0.398 µM (active) in test [8]. Further, the activity, negative = inhibition in test [3] was 153% [activator] (active). Moreover, the Potency result in [6], in test [7], in [9], in [10] and in test [11] was “inactive” each time. Moreover, the outcome in test [12] was inactive.

With `CN(C)C(=O)c1ccc(-c2ccc3ncnc(NCc4ccccc4)c3c2)cc1`, the Potency in test [1] is above 11.4 µM; in [2], 15.8 µM (active); in [4] it was above 46 µM; in test [5] it was above 46 µM. The activity change, negative = inhibition in test [13] is 13%. Also, the activity, negative = inhibition in test [3] was 7.31%. Also, the Potency result in [6], in test [14], in test [9], in [10] and in [11] was “inactive” in each case. The outcome in test [12] was inactive.

In the case of `Clc1ccccc1-c1nc(NCc2cccnc2)c2ccccc2n1`, the activity change, negative = inhibition in test [15] is -8.93%; in test [13], 17.1%. Besides, the Potency in test [2] is 0.631 µM (active); in [4] it was above 46 µM; in [5], above 46 µM; in [16] it was 2.51 µM (active); in test [9] it was 28.2 µM (active); in test [11] it was 20 µM (active). Besides, the activity, negative = inhibition in test [3] was -13.8%. Besides, the Potency entry in test [6] and in test [14] was “inactive” each time. Besides, the result in [12] was inactive.

As to `COc1ccccc1CNc1ncncc1-c1cccc(NS(C)(=O)=O)c1`, the activity change, negative = inhibition in [15] was -18.5%; in test [13], 22.3%. Also, the activity, negative = inhibition in test [3] was -7.42%. Moreover, the Potency is above 46 µM in [4], above 46 µM in [5] and 0.251 µM (active) in test [16]. Further, the Potency result in [6], in test [7], in test [14], in test [9], in test [10] and in test [11] was “inactive” each time. The result in test [12] was inactive.

In the case of `Cn1c(=O)c(-c2ccc(F)c(F)c2)nc2cncnc21`, the Potency in test [1] is above 11.4 µM; in [2] it was 0.158 µM (active); in [4], above 9.22 µM; in test [5], above 46 µM. Also, the activity change, negative = inhibition was 10% in test [15] and -5.02% in test [13]. The activity, negative = inhibition in test [3] was -7.37%. For the same compound, the Potency result in test [6], in test [7], in test [14], in test [17], in test [10] and in test [11] was “inactive” each time. In addition, the outcome in test [12] was inactive.

For `COc1ccc2[nH]cc(CCNc3ccnc(-c4c(C)noc4C)n3)c2c1`, the Potency was above 11.4 µM in test [1]; 2 µM (active) in [2]; above 46 µM in test [4]; above 46 µM in test [5]; 2.51 µM (active) in [16]; 1.58 µM (active) in [18]. Moreover, the activity change, negative = inhibition in [15] is -4.62%; in test [13], 9.64%. Also, the activity, negative = inhibition in test [3] was -5.35%. Besides, the Potency entry in test [6], in [7], in [14], in test [17], in test [10] and in test [11] was “inactive” each time. Moreover, in [12], the result was inactive.
